Experimental findings from PubChem BioAssay (EPA / NIEHS) are described below.

Values joined by “and” are separate entries in the source; they are usually repeats but may differ in a detail not shown here. Identical values can stand only once. Results filed as inconclusive are left out. The source holds several records for some structures; these can differ, active in one and inactive in another. Active and inactive are the calls of the source. The calls were made as follows, unless noted: active = hit-call score of the fitted dose curve at least 0.9, where 1 is the maximum; inconclusive = response in the unintended direction; inactive = score below 0.9.

Read-out in assay [1]: glucuronosyltransferase (UGT1A1), UGT1A1 (gene 54658)
The assay is described as follows: CLD_UGT1A1_6hr: CellzDirect (CLD) Gene Expression Assay for glucuronosyltransferase (UGT1A1) at 6 hours (AID 2283672). Summed up:
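Primary human hepatocytes from two donor preparations, dosed with fresh solutions in 0.2% DMSO, harvested at 6 h. UGT1A1 mRNA measured by qNPA chemiluminescence; induction fitted upward versus DMSO.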

Read-out in assay [2]: Cytochrome P450 2B6 (Homo sapiens) (UniProt P20813)
The assay is described as follows: CLD_CYP2B6_6hr: CellzDirect (CLD) Gene Expression Assay for xenobiotic metabolism (CYP2B6) at 6 hours (AID 2283677).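 Also: actives raise CYP2B6 transcript above DMSO baseline so AC50 marks an inducer.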 Summed up: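 Primary human hepatocytes dosed with chemicals at multiple concentrations, vehicle 0.2% DMSO; CYP2B6 mRNA induction measured 6 h after dosing by quantitative nuclease protection assay with chemiluminescence, gain of signal fitted relative to DMSO.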

Read-out in assay [3]: Cytochrome P450 2C19 (Homo sapiens) (UniProt P33261)
Briefly: CLD_CYP2C19_6hr: CellzDirect (CLD) Gene Expression Assay for xenobiotic metabolism (CYP2C19) at 6 hours (AID 2283678). Put shortly:
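Primary human hepatocytes from two donor preparations were dosed daily, with 0.2% DMSO as vehicle, and harvested 6 h after dosing. CYP2C19 mRNA induction was measured by qNPA chemiluminescence and fitted as gain of signal against DMSO.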

Assay [4] in a line: CCTE_Padilla_ZF_144hpf_TERATOSCORE: (Legacy) CCTE's 144 Hour Post-fertilization zebrafish Assay Teratoscore, Padilla Lab (AID 2283679; active = hit-call score of the fitted dose curve at least 0.9, where 1 is the maximum; inactive = score below 0.9;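 as to AC50: zebrafish embryos with chorions exposed by immersion from 6-8 hpf to 5 dpf with daily renewal; teratogenicity score from eye scoring of death hatching and malformations at 144 hpf; higher score means more developmental defects relative to DMSO baseline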). Summed up: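 Larvae scored by eye at 144 hpf for death, hatching and malformations after a day in clean Hanks'. Before that, daily-renewed exposure at 80 uM (0.4% DMSO, 26C) from roughly 6-8 hpf through 5 dpf, 4 embryos per chemical.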
Read-out in assay [5]: xenobiotic metabolism (CYP1A2), CYP1A2 (gene 1544)
The assay is described as follows: CLD_CYP1A2_24hr: CellzDirect (CLD) Gene Expression Assay for xenobiotic metabolism (CYP1A2) at 24 hours (AID 2283683). Put shortly:
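Primary human hepatocytes from two donor preparations dosed daily with multiple concentrations of chemical, 0.2% DMSO vehicle. CYP1A2 mRNA at 24 h quantified by qNPA chemiluminescence; gain of signal analyzed relative to DMSO. Cytotoxicity flagged by phase-contrast morphology.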

Read-out in assay [6]: ABC Transporter (ABCB1), ABCB1 (gene 5243)
Briefly: CLD_ABCB1_24hr: CellzDirect (CLD) Gene Expression Assay for ABC Transporter (ABCB1) at 24 hours (AID 2283684). Put shortly:
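Primary human hepatocytes, two donor preparations, dosed daily with fresh solutions; vehicle 0.2% DMSO; harvested at 24 h. ABCB1 mRNA measured by quantitative nuclease protection assay (chemiluminescence); morphology-based cytotoxicity annotated.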

Read-out in assay [7]: Broad substrate specificity ATP-binding cassette transporter ABCG2 (Homo sapiens) (UniProt Q9UNQ0)
The assay is described as follows: CLD_ABCG2_24hr: CellzDirect (CLD) Gene Expression Assay for ABC Transporter (ABCG2) at 24 hours (AID 2283685). Put shortly: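 Primary human hepatocytes were dosed daily with ToxCast chemicals at multiple concentrations (vehicle 0.2% DMSO). ABCG2 mRNA was measured at 24 h by qNPA chemiluminescence; induction was scored as gain of signal versus DMSO.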

Read-out in assay [8]: ABC Transporter (ABCB11), ABCB11 (gene 8647)
Briefly: CLD_ABCB11_48hr: CellzDirect (CLD) Gene Expression Assay for ABC Transporter (ABCB11) at 48 hours (AID 2283697). Put shortly:
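Primary human hepatocytes from two donor preparations dosed daily for two days at multiple concentrations; 0.2% DMSO vehicle. ABCB11 mRNA at 48 h by quantitative nuclease protection assay, chemiluminescence; fitted for induction versus DMSO.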

Read-out in assay [9]: Cytochrome P450 3A4 (Homo sapiens) (UniProt P08684)
The assay is described as follows: CLD_CYP3A4_48hr: CellzDirect (CLD) Gene Expression Assay for xenobiotic metabolism (CYP3A4) at 48 hours (AID 2283698). Put shortly:
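Primary human hepatocytes from two donor preparations dosed daily for two days with multiple chemical concentrations, 0.2% DMSO vehicle. CYP3A4 mRNA at 48 h by quantitative nuclease protection assay, chemiluminescence, positive fit versus DMSO; cytotoxicity flagged morphologically.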

Read-out in assay [10]: Cytochrome P450 2B6 (Homo sapiens) (UniProt P20813)
Briefly: CLD_CYP2B6_48hr: CellzDirect (CLD) Gene Expression Assay for xenobiotic metabolism (CYP2B6) at 48 hours (AID 2283699).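 Also: actives raise transcript level above DMSO so potency reflects induction.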 Summed up: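 Primary human hepatocytes dosed daily for two days over multiple concentrations, 0.2% DMSO vehicle; CYP2B6 mRNA quantified at 48 h by qNPA chemiluminescence. Induction fitted as gain of signal versus DMSO; cytotoxicity annotated by morphology.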

Read-out in assay [11]: Cytochrome P450 2C9 (Homo sapiens) (UniProt P11712)
The assay is described as follows: CLD_CYP2C9_48hr: CellzDirect (CLD) Gene Expression Assay for xenobiotic metabolism (CYP2C9) at 48 hours (AID 2283701; active = hit-call score of the fitted dose curve at least 0.9, where 1 is the maximum; inactive = score below 0.9). Put shortly:
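Primary human hepatocytes (two donor preparations) dosed daily for two days with test chemicals, 0.2% DMSO vehicle; harvested at 48 h. mRNA induction quantified by qNPA chemiluminescence, fitted for gain of signal against DMSO baseline; cytotoxicity annotated from phase-contrast morphology.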

Assay [12] is described as follows: CLD_ACTIN_48hr: CellzDirect (CLD) Gene Expression Assay for Baseline Control (Actin) at 48 hours (AID 2283702). Summed up:
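Primary human hepatocytes (two donor preparations) dosed daily for two days with ToxCast chemicals at multiple concentrations versus 0.2% DMSO vehicle; harvested at 48 h. Actin mRNA measured as a background control by quantitative nuclease protection assay with chemiluminescence.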

Read-out in assay [13]: xenobiotic metabolism (CYP1A2), CYP1A2 (gene 1544)
The assay is described as follows: CLD_CYP1A2_48hr: CellzDirect (CLD) Gene Expression Assay for xenobiotic metabolism (CYP1A2) at 48 hours (AID 2283703). Put shortly:
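Primary human hepatocytes from two donor preparations were dosed daily for two days at multiple concentrations in 0.2% DMSO vehicle. CYP1A2 mRNA was measured at 48 hours by chemiluminescent quantitative nuclease protection assay, with gain of signal fitted versus DMSO and cytotoxicity annotated from morphology.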

Read-out in assay [14]: xenobiotic metabolism (CYP1A1), CYP1A1 (gene 1543)
Briefly: CLD_CYP1A1_48hr: CellzDirect (CLD) Gene Expression Assay for xenobiotic metabolism (CYP1A1) at 48 hours (AID 2283705). Summed up: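 Primary human hepatocytes from two donors dosed daily for two days at multiple concentrations, 0.2% DMSO vehicle; CYP1A1 mRNA induction at 48 h by qNPA chemiluminescence. Cytotoxicity noted by phase-contrast morphology.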

Read-out in assay [15]: Glyceraldehyde-3-phosphate dehydrogenase (Homo sapiens) (UniProt P04406)
Briefly: CLD_GAPDH_48hr: CellzDirect (CLD) Gene Expression Assay for Baseline Control (Glyceraldehyde 3-phosphate dehydrogenase) at 48 hours (AID 2283706).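 Also: active means higher GAPDH mRNA than DMSO vehicle.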 Put shortly:
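Primary human hepatocytes dosed daily for two days with fresh chemical at multiple concentrations, 0.2% DMSO vehicle; GAPDH mRNA measured at 48 h by quantitative nuclease protection assay with chemiluminescence, fitted upward relative to DMSO as background control.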

Read-out in assay [16]: Cytochrome P450 2B6 (Homo sapiens) (UniProt P20813)
Briefly: CLD_CYP2B6_24hr: CellzDirect (CLD) Gene Expression Assay for xenobiotic metabolism (CYP2B6) at 24 hours (AID 2283686). Put shortly: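 Primary human hepatocytes dosed daily for two days with fresh solutions, harvested at 24 hours; mRNA induction quantified by qNPA chemiluminescence, gain of signal vs 0.2% DMSO vehicle. Cytotoxicity annotated from phase-contrast morphology.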

Read-out in assay [17]: xenobiotic metabolism (CYP1A1), CYP1A1 (gene 1543)
Briefly: CLD_CYP1A1_24hr: CellzDirect (CLD) Gene Expression Assay for xenobiotic metabolism (CYP1A1) at 24 hours (AID 2283673). Summed up: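 Primary human hepatocytes dosed daily with fresh solutions in 0.2% DMSO vehicle. mRNA measured at 24 h by quantitative nuclease protection assay with chemiluminescence; gain-of-signal fit versus DMSO, with morphology-based cytotoxicity flags.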

Read-out in assay [18]: ABC Transporter (ABCB1), ABCB1 (gene 5243)
The assay is described as follows: CLD_ABCB1_48hr: CellzDirect (CLD) Gene Expression Assay for ABC Transporter (ABCB1) at 48 hours (AID 2283695). Summed up: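 Primary human hepatocytes from two donor preparations dosed daily on two consecutive days with 0.2% DMSO vehicle. Harvest at 48 h. ABCB1 mRNA quantified by qNPA with chemiluminescence and fitted for gain of signal versus DMSO.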

Read-out in assay [19]: glucuronosyltransferase (UGT1A1), UGT1A1 (gene 54658)
Briefly: CLD_UGT1A1_24hr: CellzDirect (CLD) Gene Expression Assay for glucuronosyltransferase (UGT1A1) at 24 hours (AID 2283696). Put shortly: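 Primary human hepatocytes from two donor preparations were dosed (0.2% DMSO vehicle) and harvested at 24 h; UGT1A1 mRNA induction was quantified by chemiluminescent qNPA, fitted as gain relative to DMSO.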

Glyceraldehyde-3-phosphate dehydrogenase (Homo sapiens), sequence (P04406 whole entry, looked up): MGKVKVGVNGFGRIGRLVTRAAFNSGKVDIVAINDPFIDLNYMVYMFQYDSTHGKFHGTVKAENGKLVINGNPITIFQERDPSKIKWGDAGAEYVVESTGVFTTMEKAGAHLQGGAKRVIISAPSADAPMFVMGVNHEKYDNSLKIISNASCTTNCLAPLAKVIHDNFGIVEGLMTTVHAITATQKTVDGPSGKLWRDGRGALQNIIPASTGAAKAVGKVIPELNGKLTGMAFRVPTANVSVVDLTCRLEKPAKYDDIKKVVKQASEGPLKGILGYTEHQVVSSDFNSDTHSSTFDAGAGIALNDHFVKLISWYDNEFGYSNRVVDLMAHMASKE
Broad substrate specificity ATP-binding cassette transporter ABCG2 (Homo sapiens), sequence (Q9UNQ0 whole entry, looked up): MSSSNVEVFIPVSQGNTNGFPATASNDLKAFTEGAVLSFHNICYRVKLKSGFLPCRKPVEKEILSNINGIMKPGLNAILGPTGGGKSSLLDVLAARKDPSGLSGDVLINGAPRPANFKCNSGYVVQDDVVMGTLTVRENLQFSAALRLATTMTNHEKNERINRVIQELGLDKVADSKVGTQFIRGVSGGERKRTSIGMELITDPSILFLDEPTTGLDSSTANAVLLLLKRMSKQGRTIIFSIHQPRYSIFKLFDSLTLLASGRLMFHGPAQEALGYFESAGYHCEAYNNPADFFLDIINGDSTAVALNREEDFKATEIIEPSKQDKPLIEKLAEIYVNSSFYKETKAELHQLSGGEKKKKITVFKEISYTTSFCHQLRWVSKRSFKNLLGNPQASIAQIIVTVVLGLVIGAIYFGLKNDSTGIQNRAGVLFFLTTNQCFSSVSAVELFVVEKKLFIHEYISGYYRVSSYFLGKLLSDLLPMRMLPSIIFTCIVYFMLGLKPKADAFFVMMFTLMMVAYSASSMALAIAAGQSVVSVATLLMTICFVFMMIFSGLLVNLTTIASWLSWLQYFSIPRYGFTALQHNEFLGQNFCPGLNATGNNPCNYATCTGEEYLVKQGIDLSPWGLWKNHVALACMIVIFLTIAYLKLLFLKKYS
Cytochrome P450 2C19 (Homo sapiens), sequence (P33261 whole entry, looked up): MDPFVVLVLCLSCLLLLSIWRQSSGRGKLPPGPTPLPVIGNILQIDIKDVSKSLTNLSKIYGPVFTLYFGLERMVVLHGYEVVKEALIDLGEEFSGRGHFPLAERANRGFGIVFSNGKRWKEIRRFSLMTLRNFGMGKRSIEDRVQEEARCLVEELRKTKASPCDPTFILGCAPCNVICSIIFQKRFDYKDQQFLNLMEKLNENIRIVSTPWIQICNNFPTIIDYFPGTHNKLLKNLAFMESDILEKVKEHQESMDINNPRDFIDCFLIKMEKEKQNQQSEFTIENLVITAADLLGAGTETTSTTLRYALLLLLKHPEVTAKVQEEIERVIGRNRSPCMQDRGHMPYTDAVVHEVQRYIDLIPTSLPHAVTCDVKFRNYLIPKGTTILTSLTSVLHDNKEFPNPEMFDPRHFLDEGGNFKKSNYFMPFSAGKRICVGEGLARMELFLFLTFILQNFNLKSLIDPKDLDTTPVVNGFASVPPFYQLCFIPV
Cytochrome P450 3A4 (Homo sapiens), sequence (P08684 whole entry, looked up): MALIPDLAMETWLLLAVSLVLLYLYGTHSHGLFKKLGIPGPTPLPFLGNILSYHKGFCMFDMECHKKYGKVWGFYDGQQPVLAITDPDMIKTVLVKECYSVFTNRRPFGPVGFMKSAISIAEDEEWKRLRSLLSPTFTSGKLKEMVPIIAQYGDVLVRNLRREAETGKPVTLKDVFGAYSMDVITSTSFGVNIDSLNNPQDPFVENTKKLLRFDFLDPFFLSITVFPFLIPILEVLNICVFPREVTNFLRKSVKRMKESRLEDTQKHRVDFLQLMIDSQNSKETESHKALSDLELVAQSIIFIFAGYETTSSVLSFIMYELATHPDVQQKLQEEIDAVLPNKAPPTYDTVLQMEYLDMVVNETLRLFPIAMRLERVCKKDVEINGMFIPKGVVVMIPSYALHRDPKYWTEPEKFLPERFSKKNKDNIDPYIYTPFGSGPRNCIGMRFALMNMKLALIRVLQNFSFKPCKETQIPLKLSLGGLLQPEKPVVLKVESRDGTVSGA

As to `COc1nc(C)nc(NC(=O)NS(=O)(=O)c2ccccc2Cl)n1`, the result in assay [1], in assay [2], in [3], in assay [4], in assay [5] and in assay [6] was inactive. Besides, the call in [7], in assay [8], in [9], in assay [10], in [11] and in [12] was inactive. For the same compound, the call in assay [13], in [14] and in assay [15] was inactive.

Regarding `CNC(=O)ON=CC(C)(C)SC`, the result in [1], in [2], in [5], in assay [6], in assay [7] and in assay [16] was inactive. The compound was classed as inactive in [9], in assay [10], in assay [12] and in assay [15]. Also, the AC50 in [4] was 65.3 µM (active).

Turning to `CCOC(=O)CC(SP(=S)(OC)OC)C(=O)OCC` (stereo unspecified), the call in assay [1], in [17], in [6], in assay [7], in assay [18] and in assay [9] was inactive. The compound was called inactive in [10], in assay [12] and in assay [15]. Further, the figures for the half-maximal activity concentration (AC50) in assay [4], in assay [5] and in [13] were 27.3 µM (active), 8.3 µM (active) and 5.39 µM (active), respectively.

As to `COc1nc(C)nc(NC(=O)NS(=O)(=O)c2ccccc2CCC(F)(F)F)n1`, the outcome in [1], in assay [3], in assay [4], in assay [5], in assay [6] and in assay [7] was inactive. For the same compound, the call in [19], in assay [8], in assay [11], in assay [12], in [13] and in assay [14] was inactive. The concentration at half-maximal activity (AC50) is 1.7 µM (active) and 11 µM (active) in assay [5]; 3.4 µM (active) and 5.71 µM (active) and 908 nM (active) in assay [16]; 20 µM (active) and 4.16 µM (active) and 3.34 µM (active) in assay [9]; 2.5 µM (active) and 990 nM (active) and 836 nM (active) in assay [10]; 8.01 µM (active) in assay [13].

For the compound `CCc1nn(C)c(C(=O)NCc2ccc(C(C)(C)C)cc2)c1Cl`, the result in assay [1], in assay [3], in assay [5], in assay [6], in [7] and in [16] was inactive. Besides, the half-maximal activity concentration (AC50) in assay [4] is 0.164 µM (active); in assay [8] it was 37 µM (active); in assay [9] it was 20 µM (active); in [10] it was 37.3 µM (active); in assay [14], 8.98 µM (active).
